Source: PubChem BioAssay (Tox21)
Unmarked numbers belong to inactive results. Records with an inconclusive call do not appear. Where a call stands in place of a potency, no number is given. Active and inactive are the calls of the source. Unless noted, calls come from the whole dose curve; as a rule, active = well fitted curve in the direction sought with a large enough effect in the repeat runs; inconclusive = weak or mixed curves; inactive = no such curve, though single readings can be large; an effect the other way counts as inactive or inconclusive.

Legend:
[1] = qHTS assay to identify small molecule agonists of the estrogen receptor alpha (ER-alpha) signaling pathway in the presence of an antagonist - cell viability counter screen (AID 1259386);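 note: series mostly up to about 92 µM; cells exposed to compounds for 22 h at 37 °C before the viability read; nearly all actives have a fitted effect of over 30% in size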
Method in brief: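 Read-out: CellTiter-Fluor fluorescence after 1hr reagent incubation, measured in the same wells as the luciferase readout. VM7Luc4E2 cells were exposed to 15 compound concentrations with 10.0nM ICI-182,780 for 22hr at 37C.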

[2] = biological target: Progesterone receptor (Homo sapiens) (UniProt P06401); test: qHTS assay to identify small molecule agonists of the progesterone receptor (PR) signaling pathway (AID 1346784; calls by dose curve; note: nearly all actives have a fitted effect of over 30% in size; note: potency is the fitted concentration of half-maximal effect)
Chain of Progesterone receptor (Homo sapiens) (P06401 whole entry, looked up): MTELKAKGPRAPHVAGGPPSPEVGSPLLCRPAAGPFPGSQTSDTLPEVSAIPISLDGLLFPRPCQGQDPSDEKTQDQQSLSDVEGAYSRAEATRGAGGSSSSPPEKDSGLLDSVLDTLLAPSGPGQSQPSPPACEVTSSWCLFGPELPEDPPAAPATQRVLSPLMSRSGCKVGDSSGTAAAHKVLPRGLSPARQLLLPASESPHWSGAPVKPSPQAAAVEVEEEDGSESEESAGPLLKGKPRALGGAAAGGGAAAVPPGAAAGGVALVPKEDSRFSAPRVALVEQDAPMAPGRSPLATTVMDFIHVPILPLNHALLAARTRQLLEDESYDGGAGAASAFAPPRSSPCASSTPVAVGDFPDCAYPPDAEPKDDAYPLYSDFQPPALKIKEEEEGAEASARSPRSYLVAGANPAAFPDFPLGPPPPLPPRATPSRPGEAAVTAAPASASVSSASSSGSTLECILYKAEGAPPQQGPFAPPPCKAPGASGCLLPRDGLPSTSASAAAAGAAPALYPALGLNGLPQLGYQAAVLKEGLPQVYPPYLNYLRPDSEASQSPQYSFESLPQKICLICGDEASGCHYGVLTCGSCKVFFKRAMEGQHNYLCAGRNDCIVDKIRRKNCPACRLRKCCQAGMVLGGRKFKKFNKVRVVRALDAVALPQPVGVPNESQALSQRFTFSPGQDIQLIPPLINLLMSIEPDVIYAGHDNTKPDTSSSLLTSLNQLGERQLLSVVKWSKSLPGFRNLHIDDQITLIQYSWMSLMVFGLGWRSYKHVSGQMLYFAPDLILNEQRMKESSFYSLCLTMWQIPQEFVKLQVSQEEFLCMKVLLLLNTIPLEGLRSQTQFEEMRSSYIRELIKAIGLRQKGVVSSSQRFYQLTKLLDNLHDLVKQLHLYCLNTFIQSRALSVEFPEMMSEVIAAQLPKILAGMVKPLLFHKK
Method in brief: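 Reporter assay, GripTite PR-UAS-bla HEK 293T cells: 16 hr exposure to DMSO-dissolved compounds at 37C, 5% CO2, in steroid-depleted (2% charcoal-stripped FBS) medium; beta-lactamase measured by FRET fluorescence.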

[3] = biological target: Progesterone receptor (Homo sapiens) (UniProt P06401); test: qHTS assay to identify small molecule antagonists of the progesterone receptor (PR) signaling pathway (AID 1346795; active = well fitted inhibition curve with a large enough effect in the signal ratio in the repeat runs, not every such curve was filed as active; the % refers to the signal ratio)
Method in brief: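 Stimulus R5020 at 1 nM final; cells HEK293T PR-UAS-bla; medium with 2% charcoal-stripped FBS; compound exposure 16 hr at 37C, 5% CO2; detection by FRET beta-lactamase substrate, 2 hr, room temperature.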

[4] = qHTS assay to identify small molecule antagonists of the progesterone receptor (PR) signaling pathway - cell viability counter screen (AID 1346798); note: series mostly up to about 92 µM; nearly all actives have a fitted effect of over 50% in size
Method in brief: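 In the same plates used for the beta-lactamase readout, cell viability of compound- and R5020-treated PR-UAS-bla HEK293T cells (16 hr, 37C) was assessed by CellTiter-Glo luminescence.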

[5] = qHTS assay to identify small molecule agonists of the progesterone receptor (PR) signaling pathway - cell viability counter screen (AID 1346799; calls by dose curve; note: nearly all actives have a fitted effect of over 45% in size)
Method in brief: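 Multiplexed viability read: CellTiter-Glo luminescence, 30 min RT, following LiveBLAzer FRET measurement on PR-UAS-bla HEK293T cells exposed to compounds 16 hr.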

[6] = qHTS assay to identify small molecule antagonists of the TGF-beta/Smad signaling pathway - cell viability counter screen (AID 1346824); note: nearly all actives have a fitted effect of over 50% in size
Method in brief: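 SBE-bla HEK 293T cells, incubated overnight, then compound plus 0.25 ng/mL TGF-beta1 (stock added) for 5 hr at 37 C. Viability was read in the same wells by CellTiter-Glo luminescence after 30 min at room temperature.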

[7] = qHTS assay to identify small molecule agonists of the TGF-beta/Smad signaling pathway - cell viability counter screen (AID 1346829); note: top concentration of the series differs between compounds; nearly all actives have a fitted effect of over 45% in size
Method in brief: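 After overnight seating at 37 C and 5% CO2, reporter cells got compounds for 5 hr and FRET substrate for 2 hr; cell viability then came from CellTiter-Glo luminescence.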

[8] = biological target: Thyrotropin-releasing hormone receptor (Homo sapiens) (UniProt P34981); test: qHTS assay to identify small molecule agonists of the thyrotropin-releasing hormone receptor (TRHR) signaling pathway (AID 1346891; calls by dose curve; note: series mostly up to about 58 µM)
Chain of Thyrotropin-releasing hormone receptor (Homo sapiens) (P34981 whole entry, looked up): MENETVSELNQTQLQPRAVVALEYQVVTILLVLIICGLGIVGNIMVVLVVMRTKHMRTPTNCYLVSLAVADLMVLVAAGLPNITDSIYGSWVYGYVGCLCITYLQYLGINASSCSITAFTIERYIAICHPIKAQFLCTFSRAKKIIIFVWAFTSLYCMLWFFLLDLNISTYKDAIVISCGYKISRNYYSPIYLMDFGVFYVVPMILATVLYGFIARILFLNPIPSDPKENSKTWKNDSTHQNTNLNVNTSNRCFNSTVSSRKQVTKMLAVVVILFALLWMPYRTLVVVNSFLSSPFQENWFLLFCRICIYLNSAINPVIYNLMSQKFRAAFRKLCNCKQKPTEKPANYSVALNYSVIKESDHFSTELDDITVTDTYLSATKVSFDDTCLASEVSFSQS
Method in brief: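 Readout was intracellular calcium fluorescence in TRHR-Hek293 cells. Cells were incubated 18 h, dye-loaded 2 h at 37 °C, and treated with compound in agonist mode.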

[9] = Human pregnane X receptor (PXR) small molecule agonists, qHTS cell viability counter screen (AID 1346977); note: nearly all actives have a fitted effect of over 50% in size
Method in brief: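 In each well, the PXR reporter HepG2 line was checked for viability: CellTiter-Fluor reagent added 23hr post-dosing, fluorescence read after 1hr incubation at 37C.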

[10] = Caspase-3/7 induction in CHO-K1 cells by small molecules, qHTS cell viability counter screen (AID 1346979); note: nearly all actives have a fitted effect of over 35% in size
Method in brief: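 Following a 5hr settling period, CHO-K1 cells at 1,500 per well received DMSO-dissolved compounds. Cell viability was quantified 16hr later by CellTiter-Fluor fluorescence, measured after 1hr with reagent at 37C.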

[11] = Caspase-3/7 induction in CHO-K1 cells by small molecules, qHTS assay (AID 1346980); note: nearly all actives have a fitted effect of over 15% in size
Method in brief: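 Wild-type CHO-K1 cells exposed to compounds for 17hr at 37 C, 5% CO2. Caspase-3/7 activity then measured by Caspase-Glo 3/7 luminescence after 30min at room temperature.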

[12] = biological target: Nuclear receptor subfamily 1 group I member 2 (Homo sapiens) (UniProt O75469); test: Human pregnane X receptor (PXR) small molecule agonists, qHTS assay (AID 1346982); note: nearly all actives have a fitted effect of over 35% in size; note: potency is the fitted concentration of half-maximal effect
Chain of Nuclear receptor subfamily 1 group I member 2 (Homo sapiens) (O75469 whole entry, looked up): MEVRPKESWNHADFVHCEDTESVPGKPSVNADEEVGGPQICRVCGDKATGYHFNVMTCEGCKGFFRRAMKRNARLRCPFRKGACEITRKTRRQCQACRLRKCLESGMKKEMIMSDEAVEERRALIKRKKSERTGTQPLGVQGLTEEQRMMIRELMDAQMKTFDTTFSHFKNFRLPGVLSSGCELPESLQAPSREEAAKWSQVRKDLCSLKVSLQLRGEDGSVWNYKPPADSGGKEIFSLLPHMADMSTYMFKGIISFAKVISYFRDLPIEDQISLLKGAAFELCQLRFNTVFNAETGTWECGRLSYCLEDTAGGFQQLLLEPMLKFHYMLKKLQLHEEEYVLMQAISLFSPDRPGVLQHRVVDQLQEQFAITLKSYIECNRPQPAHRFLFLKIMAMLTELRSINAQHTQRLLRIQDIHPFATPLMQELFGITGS
Method in brief: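 HepG2 PXR-Luc reporter line, 5% charcoal-stripped FBS; 5 hr pre-incubation, compound (DMSO) 24 hr at 37 C/5% CO2; ONE-Glo 30 min RT; luminescence read-out.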

[13] = Caspase-3/7 induction in HepG2 cells by small molecules, qHTS assay (AID 1346978); note: nearly all actives have a fitted effect of over 15% in size
Method in brief: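 Wild-type HepG2 cells, 2,000/well, settled 5 hr at 37 C and 5% CO2, then compound-treated for 17 hr; caspase-3/7 activity read by luminescent Caspase-Glo 3/7 after 30 min at room temperature.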

[14] = Caspase-3/7 induction in HepG2 cells by small molecules, qHTS cell viability counter screen (AID 1346981); note: series mostly up to about 92 µM; nearly all actives have a fitted effect of over 30% in size
Method in brief: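 Fluorescence read-out of live-cell protease activity (CellTiter-Fluor) after 1 hr with reagent. This was measured in the same wells as the caspase-3/7 luminescence, on HepG2 cells exposed to DMSO-dissolved compounds for 16 hr at 37 C.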

[15] = biological target: Cytochrome P450 2D6 (Homo sapiens) (UniProt P10635); test: Cytochrome P450 Family 2 Subfamily D Member 6 (CYP2D6) small molecule antagonists: luciferase reporter qHTS assay (AID 1671196); note: nearly all actives have a fitted effect of over 50% in size; note: potency is the fitted concentration of half-maximal effect
Chain of Cytochrome P450 2D6 (Homo sapiens) (P10635 whole entry, looked up): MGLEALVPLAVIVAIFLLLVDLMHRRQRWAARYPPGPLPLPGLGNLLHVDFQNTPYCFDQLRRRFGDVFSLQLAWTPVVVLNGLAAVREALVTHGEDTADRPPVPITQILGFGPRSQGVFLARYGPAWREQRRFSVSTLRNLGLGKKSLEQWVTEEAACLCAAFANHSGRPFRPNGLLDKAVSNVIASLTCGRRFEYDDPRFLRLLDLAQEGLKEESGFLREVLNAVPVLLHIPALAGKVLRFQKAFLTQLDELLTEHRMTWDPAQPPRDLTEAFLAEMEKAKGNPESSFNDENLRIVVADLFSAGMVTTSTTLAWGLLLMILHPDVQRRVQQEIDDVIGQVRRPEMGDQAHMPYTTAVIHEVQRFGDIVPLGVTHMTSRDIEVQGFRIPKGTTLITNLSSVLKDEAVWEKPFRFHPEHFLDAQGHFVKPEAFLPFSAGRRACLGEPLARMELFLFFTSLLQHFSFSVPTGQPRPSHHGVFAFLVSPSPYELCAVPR
Method in brief: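 Luminogenic proluciferin substrate, CYP2D6 enzyme; 10 min RT preincubation with compound, NADPH regeneration system added, 1 h RT. Stop/detection reagent, 20 min RT, luminescence read (RLU). Signal proportional to CYP activity.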

[16] = qHTS assay to identify small molecule agonists of the TGF-beta/Smad signaling pathway (AID 1346859; active = well fitted activation curve with a large enough effect in the signal ratio in the repeat runs, not every such curve was filed as active; the % refers to the signal ratio; note: series mostly up to about 77 µM)
Method in brief: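 Screening used HEK 293T SBE-bla cells at 4,000/well. Test agents: 5 hr, 37 C. Detection: FRET substrate, 2 hr RT, then excitation 405 nm with emissions at 460 and 530 nm.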

[17] = biological target: Thyrotropin-releasing hormone receptor (Homo sapiens) (UniProt P34981); test: qHTS assay to identify small molecule antagonists of the thyrotropin-releasing hormone receptor (TRHR) signaling pathway (AID 1346877; active = well fitted inhibition curve with a large enough effect in the repeat runs, not every such curve was filed as active; note: series mostly up to about 51 µM)
Method in brief: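 HEK293/TRHR cells, 18 h, 37 °C; Ca2+ dye 2 h; cpd 5 min RT; TRH 1 nM final; fluorescence read 3 min, 1 s intervals; 15 concs, triplicate.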

[18] = biological target: Nuclear receptor subfamily 1 group I member 2 (Rattus norvegicus) (UniProt Q9R1A7); test: Rat pregnane X receptor (rPXR) activation by small molecules, qHTS assay (AID 1346983); conditions: rPXR luciferase reporter cells, One-Glo luminescence, 24 h; max activation: hits give high values; note: nearly all actives have a fitted effect of over 20% in size
Chain of Nuclear receptor subfamily 1 group I member 2 (Rattus norvegicus) (Q9R1A7 whole entry, looked up): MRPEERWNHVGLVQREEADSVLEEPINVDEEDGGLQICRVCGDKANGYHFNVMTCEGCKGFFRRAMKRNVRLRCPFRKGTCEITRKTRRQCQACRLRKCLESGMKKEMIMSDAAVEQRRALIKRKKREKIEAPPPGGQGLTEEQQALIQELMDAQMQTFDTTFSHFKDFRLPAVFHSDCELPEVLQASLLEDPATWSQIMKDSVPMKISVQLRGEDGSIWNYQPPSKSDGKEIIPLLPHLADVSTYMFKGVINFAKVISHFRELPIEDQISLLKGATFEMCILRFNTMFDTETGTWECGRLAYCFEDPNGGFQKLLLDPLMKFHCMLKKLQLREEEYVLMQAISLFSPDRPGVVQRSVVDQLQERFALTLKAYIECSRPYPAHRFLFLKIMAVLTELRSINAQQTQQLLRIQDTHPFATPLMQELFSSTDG
Method in brief: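 Cell-based rPXR activation assay: rPXR cells, 2,000 per well, rested 5hr at 37 C, then exposed to compounds in DMSO for 24 hr at 37 C. Luciferase activity read by One-Glo luminescence after 30 min at room temperature.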

[19] = biological target: Nuclear receptor subfamily 1 group I member 2 (Homo sapiens) (UniProt O75469); test: CYP3A4 induction through human pregnane X receptor (PXR) by small molecules, qHTS assay (AID 1346984); note: nearly all actives have a fitted effect of over 40% in size
Method in brief: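 HepG2-derived DPX-2 line carrying PXR plus a CYP3A4-promoter luciferase reporter; cells plated 5 hr, compound-exposed 24 hr at 37C. CYP3A4 activity probed with 3uM (final) Luciferin-IPA for 3hr, then luciferase read after One-Glo.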

[20] = biological target: Nuclear receptor subfamily 1 group I member 2 (Homo sapiens) (UniProt O75469); test: Human pregnane X receptor (PXR) activation by small molecules, qHTS assay (AID 1346985); note: nearly all actives have a fitted effect of over 40% in size
Method in brief: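 DPX-2 cells (HepG2 co-transfected with a PXR response element and a CYP3A4-promoter luciferase construct) were seeded at 2,000 per well, rested 5 hr at 37C, then exposed to DMSO-dissolved compounds for 24 hr. Activation was read as luciferase luminescence.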

| SMILES | Potency [1] | Potency [2] | Potency [3] | Potency [4] | Potency [5] | outcome [6] | outcome [7] | Potency [8] | Potency [9] | Potency [10] | outcome [11] | Potency [12] | Potency [13] | Potency [14] | Potency [15] | outcome [16] | outcome [17] | max activation [18] [%] | Potency [19] | Potency [20] |
| --- | --- | --- | --- | --- | --- | --- | --- | --- | --- | --- | --- | --- | --- | --- | --- | --- | --- | --- | --- | --- |
| O=C(CCCCCCCCC#CI)Oc1ccccc1 | inactive | inactive | inactive | inactive | inactive | inactive | inactive | inactive | inactive | inactive | inactive | inactive | – | – | – | – | – | – | – | – |
| CC(=O)Nc1ccccc1C | inactive | inactive | inactive | inactive | inactive | inactive | – | – | inactive | inactive | inactive | – | inactive | inactive | inactive | – | – | – | – | – |
| CC(C)CCCCCCOC(=O)CCCCC(=O)OCCCCCCC(C)C | inactive | inactive | inactive | inactive | inactive | inactive | – | – | inactive | inactive | inactive | inactive | inactive | inactive | inactive | inactive | – | – | – | – |
| N#C[C@@H]1C[C@@H]2C[C@@H]2N1C(=O)[C@@H](N)C12CC3CC(CC(O)(C3)C1)C2 | inactive | inactive | inactive | inactive | inactive | inactive | inactive | – | inactive | inactive | inactive | inactive | inactive | – | 38.9 µM (active) | inactive | – | – | – | – |
| CCn1nc(C)c2c1C(=O)NCC(c1ccc(O)cc1)=N2 | inactive | inactive | inactive | inactive | – | inactive | inactive | – | inactive | inactive | inactive | – | inactive | inactive | inactive | inactive | – | – | – | – |
| CCCCCCCCCCCC[N+](C)(C)CCCS(=O)(=O)[O-] | inactive | inactive | inactive | inactive | – | inactive | inactive | inactive | inactive | inactive | inactive | – | – | inactive | inactive | inactive | inactive | – | – | – |
| CC(=O)OCC(=O)[C@@]12OC(C)(C)O[C@@H]1C[C@H]1[C@@H]3C[C@H](F)C4=CC(=O)C=C[C@]4(C)[C@@]3(F)[C@@H](O)C[C@@]12C | inactive | 0.0033 µM (active) | inactive | inactive | – | inactive | inactive | – | inactive | – | inactive | – | – | inactive | – | inactive | – | – | – | – |
| ON(Cc1ccccc1)Cc1ccccc1 | inactive | inactive | inactive | inactive | inactive | inactive | inactive | inactive | inactive | inactive | inactive | 34.4 µM (active) | inactive | – | 35.6 µM (active) | – | inactive | – | – | – |
| CCc1c2c(nc3ccc(OC(=O)N4CCC(N5CCCCC5)CC4)cc13)-c1cc3c(c(=O)n1C2)COC(=O)[C@]3(O)CC | inactive | inactive | inactive | inactive | inactive | – | – | inactive | inactive | inactive | inactive | inactive | – | – | inactive | inactive | inactive | -2.7 | inactive | inactive |
| Cc1ccccc1N1C(=O)c2cc(S(N)(=O)=O)c(Cl)cc2NC1C (stereo unspecified) | inactive | inactive | inactive | inactive | inactive | inactive | – | – | inactive | inactive | inactive | 5.31 µM (active) | inactive | inactive | inactive | – | – | – | – | – |
| CC(=O)N(c1onc(C)c1C)S(=O)(=O)c1ccc(N)cc1 | inactive | inactive | inactive | inactive | inactive | inactive | – | – | inactive | inactive | inactive | inactive | – | inactive | inactive | inactive | – | – | – | – |
| C=CC(C)=CCC=C(C)C | inactive | inactive | inactive | inactive | inactive | inactive | inactive | – | inactive | inactive | inactive | – | inactive | – | inactive | inactive | – | – | – | – |
| CC1(C)C(=O)N(Br)C(=O)N1Cl | inactive | inactive | inactive | inactive | inactive | inactive | – | inactive | inactive | inactive | inactive | inactive | inactive | inactive | inactive | inactive | inactive | – | – | – |
| CO[C@H]1O[C@H](CO)[C@@H](O)[C@H](O)[C@H]1O | inactive | inactive | inactive | inactive | inactive | inactive | – | inactive | inactive | inactive | inactive | inactive | – | inactive | inactive | inactive | – | – | – | – |
| Nc1ccc(S(=O)(=O)O)c(N)c1 | inactive | inactive | inactive | inactive | inactive | inactive | – | – | inactive | inactive | inactive | – | inactive | inactive | – | inactive | – | – | – | – |
